CHO-K1 Ca antag = nonselective inhibitor or artifact in parental CHO-K1 cells; ATP-induced calcium, Fluo-8 fluorescence; inhibition, % at 3 µM; 0.6% of 360,000 active; AID 602250;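 active means inhibition above a per-plate cutoff, the plate's mean sample inhibition plus 3 SD, cut at about 24% in these data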
M1 PAM parental = nonselective calcium activators in parental CHO-K1 cells, primary screen, counter-screen for M1 PAM project, cell-based, Fluo-8 calcium fluorescence, full deck, 1536-well; AID 602247, 2012; ATP EC20; 0% at ATP EC20, 100% at ATP max; activation, % at 3 µM; 0.02% of 360,000 active;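 active means activation above the run cutoff, the mean activation of all test compounds plus 3 SD, cut at about 40% in these data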;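 further: peak over basal fluorescence ratio in a 140 s read after ATP addition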
CHO-K1 Ca ag = counter-screen for M1 agonists: effect in parental CHO-K1 cells; activation, % at 3 µM; 0.48% of 360,000 active; Fluo-8 calcium fluorescence; scaled to maximal ATP response, vehicle zero; in the data active means activation above about 15%;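 further: untransfected CHO-K1 host cells lacking M1 receptor as counterscreen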
CHRM1 agonist = human M1 muscarinic receptor agonists, primary screen, Fluo-8 calcium fluorescence, CHO-K1 cells, HTS; Muscarinic acetylcholine receptor M1 (Homo sapiens), P11229; CHO-K1 hM1, agonist mode; 0% DMSO, 100% acetylcholine EC100; activation, % at 3 µM; 0.33% of 360,000 active; AID 588814, 2011;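 active means activation above the run's mean compound activation plus 3 SD, cut at about 16% in these data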;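 further: peak over basal fluorescence ratio within a 140 s kinetic read after compound addition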
Target sequence (P11229 whole entry, looked up): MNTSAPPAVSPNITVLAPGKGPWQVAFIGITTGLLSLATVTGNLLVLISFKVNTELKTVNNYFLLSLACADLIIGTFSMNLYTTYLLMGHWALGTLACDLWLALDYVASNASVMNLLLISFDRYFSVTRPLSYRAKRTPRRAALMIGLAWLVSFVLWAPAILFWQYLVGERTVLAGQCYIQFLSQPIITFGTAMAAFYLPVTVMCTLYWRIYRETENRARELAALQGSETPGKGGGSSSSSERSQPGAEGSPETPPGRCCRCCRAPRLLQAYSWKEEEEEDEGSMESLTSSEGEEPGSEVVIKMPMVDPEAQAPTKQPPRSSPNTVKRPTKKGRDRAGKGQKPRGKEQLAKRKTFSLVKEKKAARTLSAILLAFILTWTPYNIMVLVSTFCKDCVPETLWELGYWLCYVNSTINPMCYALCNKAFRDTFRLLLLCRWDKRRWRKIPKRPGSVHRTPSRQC
CHRM1 antagonist = human M1 muscarinic receptor antagonists, primary screen, CHO-K1 cells, Fluo-8 calcium fluorescence, 1536-well; 1.3% of 360,000 active; CHO-K1 hM1, ACh EC80 antagonist; Muscarinic acetylcholine receptor M1 (Homo sapiens), P11229; inhibition, % at 3 µM;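 active means percent inhibition above its own plate's cutoff, namely the mean of that plate's compound wells plus 3 SD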;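 further: peak over basal fluorescence ratio during 140 s after agonist addition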
CHRM1 PAM = human M1 muscarinic receptor positive allosteric modulators, primary screen, CHO-K1 cells, Fluo-8 calcium fluorescence, 1536-well. Muscarinic acetylcholine receptor M1 (Homo sapiens), P11229. CHO-K1 hM1, ACh EC20; 0% = ACh EC20, 100% = maximal ACh. activation, % at 3 µM. 0.088% of 360,000 active; in the data active means activation above about 19%, passing the limit was not always enough
Of the large screens only hits and unclear results are named; the others gave an inactive call. The list is not random: actives were taken first. Their share in the collection is about 2.3%.

Nc1cc(=O)[nH]c(=S)n1-c1ccccc1	CHO-K1 Ca antag 32
CN1CCN(NC(=S)NC2CCCCC2)CC1	none
Cn1c(CCNC(=O)c2ccccc2F)nnc1SCC(=O)Nc1nncs1	none
O=C(Nc1cc(S(=O)(=O)N2CCCCC2)ccc1O)c1ccccc1NS(=O)(=O)c1ccc(F)c(F)c1	none
N#CC1(NC(=O)COc2cc(F)ccc2[N+](=O)[O-])CCCCC1	none
Cc1ccc(NC(=O)N2CCC(C(=O)c3ccc(F)cc3)CC2)cc1	none
Cc1ccc(C(=O)NNC(=S)NC(=O)c2ccc(Cl)cc2Cl)cc1	CHO-K1 Ca ag 107, CHRM1 agonist 105, CHRM1 antagonist 46
Cc1cc2nc3c(=O)n(CCc4ccccc4)c(=O)[nH]c3nc2cc1N	CHO-K1 Ca ag 26
COC(=O)c1ccccc1OCCCN(C)C	CHO-K1 Ca antag 26.6
Cc1ccc2cc(CN(Cc3cccs3)Cc3nnnn3CC3CCCO3)c(=O)[nH]c2c1 (stereo not drawn)	none
O=C(c1ccc(S(=O)(=O)Nc2ccccc2)cc1)N1CCCC(C(F)(F)F)C1 (stereo not drawn)	CHO-K1 Ca antag 26, CHO-K1 Ca ag 15, CHRM1 agonist 31
COc1ccc([N+](=O)[O-])cc1N(CC1CO1)S(=O)(=O)c1ccc(C)cc1 (stereo not drawn)	none
Cc1ccsc1C1C2=C(CCCC2=O)Nc2ncnn21 (stereo not drawn)	CHO-K1 Ca antag 31
Cc1ccc([C@@H]2C[C@H]3[C@@H](CN2S(=O)(=O)c2ccc(C)cc2)C(=O)C[C@@H](c2ccc(Cl)cc2)N3S(=O)(=O)c2ccc(C)cc2)cc1	none
CCOC(=O)C1=C[C@@H](c2ccccc2)N(S(=O)(=O)c2ccc(C)cc2)[C@H]1c1ccccc1Cl	none
O=[N+]([O-])c1cccnc1N1CCC(c2cc(-c3ccc(Cl)cc3Cl)n[nH]2)CC1	none
Cc1cc(SCC(=O)OCC(=O)N(C)C2CCS(=O)(=O)C2)c(C)cc1Br (stereo not drawn)	CHO-K1 Ca ag 16
O=C(Nc1ccc(OC(F)(F)F)cc1)N1CCN(c2ccnc3cc(Cl)ccc23)CC1	CHO-K1 Ca antag 27
Nc1cc(N)nc(SCCOc2ccccc2)n1	none
CC1=NN(c2ccccc2)C(=O)/C1=C\C=C1/N(C)c2ccccc2C1(C)C	CHO-K1 Ca ag 32.0, CHRM1 agonist 22.9, CHRM1 antagonist 25.9
COc1cc(C2CC(=O)C=C(O)C2)cc(OC)c1OC (stereo not drawn)	CHO-K1 Ca antag 25
COc1ccc(CCC(=O)OCC(=O)c2c(N)n(CC(C)C)c(=O)n(C)c2=O)cc1	CHO-K1 Ca antag 32, CHO-K1 Ca ag 16, CHRM1 antagonist 32
CCNc1nc(NC(C)C)nc(NS(=O)(=O)c2ccc(N)cc2)n1	CHO-K1 Ca antag 27
COC(=O)c1cccc(C23CC4(C2)[C@H](CN(C)[C@@H]4c2ccccc2)C3c2ccc(C(F)(F)F)cc2)c1 (stereo partly drawn)	none
O=C(NCCNC(=O)Nc1ccc(Cl)cc1)Nc1ccc(Cl)cc1	none
CCN(C[C@H]1N[C@@](Cc2ccccc2)(C(=O)OC)[C@H]2C(=O)N(C)C(=O)[C@@H]12)C(=O)c1ccccc1	none
Fc1ccc(Cn2cnc3ccccc32)cc1	none
CC(=O)N1CCN(Cc2nc3cc(NC(=O)c4ccccc4)ccc3n2C)CC1	none
O=C(COC(=O)c1ccc(F)cc1F)NC1CC1	CHO-K1 Ca antag 30.3
Cc1[nH]nc2c1C(=O)CC(C)(C)C2	CHRM1 PAM 21.0
Cc1ccc(NC(=O)CSc2ncnc3ccccc23)cc1S(=O)(=O)N1CCCCCC1	CHO-K1 Ca antag 27
CN1CCN(c2nc(-c3ccc(Cl)c(Cl)c3)nc3ccccc23)CC1	none
CCC(Oc1ccccc1)C(=O)OCC(=O)Nc1sccc1C(N)=O (stereo not drawn)	CHO-K1 Ca ag 17
O=C(NCc1ccccc1)C1CCC(=O)N(CCN2CCOCC2)C1 (stereo not drawn)	none
CCN(CC)Cc1cc(CCNC(=O)c2ccc(Cl)cc2)ccc1O	none
N#Cc1c(C(F)(F)F)cc(-c2ccco2)nc1SCc1ccncc1	none
O=C(CN1CCC(NC(=O)c2ccccc2F)CC1)Nc1ccc2c(c1)OCCO2	CHO-K1 Ca ag 15.7
CN1C[C@@H]2C(c3ccccc3)C3(c4ccccc4)CC2(C3)[C@H]1c1ccccc1 (stereo partly drawn)	CHRM1 antagonist 78.4
O=C(Nc1ccc(Cl)c(Cl)c1)Nc1nccs1	CHO-K1 Ca antag 34
Cc1nc2c(OCC(=O)c3ccc(F)cc3)cccn2c1N(C)Cc1cccs1	none
CC1CCN(C(=O)CN2C(=O)c3ccccc3S2(=O)=O)CC1	none
CC(C)(C)c1ccc(C(=O)CCC(=O)OCC(=O)NCCc2ccc(S(N)(=O)=O)cc2)cc1	CHO-K1 Ca ag 20.3, CHRM1 antagonist 46.9
COc1ccc(Cc2c(C(C)(C)C)nc3c(C)cc(Br)cn23)c(C)c1	CHO-K1 Ca antag 25
Nc1cc(S(=O)(=O)Nc2ccc(Cl)cc2)ccc1N1CCOCC1	CHRM1 antagonist 39
Cc1ccccc1NC(=O)c1ccc(C)c(S(=O)(=O)NCc2cccnc2)c1	CHRM1 agonist 22
Cc1nn(C)c(C(=O)Nc2cccc(Nc3ccccc3)c2)c1[N+](=O)[O-]	CHRM1 antagonist 26
O=[N+]([O-])c1cccc(-c2nc3ccccc3s/c2=N/O)c1	none
COc1ccccc1CN1C[C@@H]2C[C@@H](c3ccc(C)cc3)N3CCC[C@@]23C1=O	none
CC(=O)c1cnc(Nc2ccccc2)s1	none
OC(CN1CCN(C(c2ccccc2)c2ccccc2)CC1)c1ccc(Br)cc1 (stereo not drawn)	CHRM1 antagonist 38
c1cc2c(cc1C1CCCN1)OCCCO2 (stereo not drawn)	CHRM1 antagonist 28
Nc1[nH]n2c(=O)cc(-c3ccccc3)nc2c1N=Nc1ccc(S(N)(=O)=O)cc1	CHO-K1 Ca antag 24.7
Cc1ccnc(NS(=O)(=O)c2ccc(NC(=O)Cc3ccc(Br)cc3)cc2)n1	none
O=C(NNS(=O)(=O)c1cc(Cl)cc(Cl)c1)c1sccc1-n1cccc1	none
NC(=O)c1nsc(C(=O)N(c2ccccc2F)C(C(=O)NCc2ccccc2)c2ccc(O)cc2)c1N (stereo not drawn)	CHRM1 antagonist 39

High-throughput results deposited in PubChem by The Scripps Research Institute Molecular Screening Center.
